Drawing on the supplement of paper PMC6555819, this text covers PBM binding z-score for seven sequences.

Common to all, as to assay: PBM binding z-score (relative to random genomic background probes); higher = stronger binding; sequences stand for … in GC…GCGATTGACAGCGTAGAATGAAGG
For assay [1], the system named is RARb homodimer (NR concentration 270 nM). Summed up:
(§1)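 Custom Agilent 4×180K protein-binding microarrays carried double-stranded probes, each with a 34-nt variable region. These regions held direct-repeat seeds, single-nucleotide variants, half-site ablations and random human genomic background sequences. Ligand-free nuclear receptor dimers were incubated on the arrays for 1 h, antibodies against each partner (one per run) detected binding, and scanned fluorescence was regression-normalized. Binding z-scores take the random background probes as reference.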

Assay [2] concerns RARg:RXRa (NR concentration 270 nM, RXRa partner concentration 90 nM). The method in brief:
as §1

Assay [3] concerns RARg homodimer (NR concentration 270 nM). Summed up: as §1
The test system of assay [4] is RXRa DBDmut IVT, anti-RXR (DBD mutation: RXRa K156A/R161A, NR concentration 90 nM). Summed up:
as §1

Assay [5] relates to RXRa homodimer (NR concentration 180 nM). Summed up:
as §1

Assay [6] has as its system THRa:RXRa (NR concentration 90 nM, RXRa partner concentration 90 nM). Summed up:
as §1

The subject of assay [7] is THRa homodimer (NR concentration 90 nM). The method in brief: as §1
In assay [8] the test system is VDR homodimer (NR concentration 270 nM). Summed up: as §1

On to CCTTCTGGGCCAAGGTCATTGATCAGTCAAAGCA, for which the PBM binding z-score is 3.27 in assay [1]; 3.66 in assay [2]; 3.02 in assay [3]; 1.31 in assay [4]; 3.24 in assay [5]; 3.49 in assay [6]. The PBM binding z-score in assay [7] was determined as 2.34; in assay [8], 2.71.

As for CGAACTAGGTCAGAACAGGACACTGAAGGATGAT, the PBM binding z-score came to 2.12 in assay [1]; 2.35 in assay [2]; 3.35 in assay [3]; 0.629 in assay [4]; 1.37 in assay [5]; 4.03 in assay [6]. The PBM binding z-score in assay [7] is 0.473; in assay [8] it was 0.123.

Regarding TCTAGGTGGTCAAAGGTCACACACTCGAAATGCG, the PBM binding z-score in assay [1] was found to be 5.07; in assay [2], 7.33; in assay [3] it was 6.07; in assay [4], 1.85; in assay [5] it was 8.65; in assay [6] it was 4.41. Moreover, the PBM binding z-score in assay [7] amounted to 1.74; in assay [8], 2.4.

Regarding TCTACTAGTTGATTAGGGCAACCGAAACAGCGGA, the PBM binding z-score in assay [1] stood at 0.379; in assay [2], 0.164; in assay [3], 0.225; in assay [4] it was 0.346; in assay [5] it was 0.0714; in assay [6] it was 0.604. Besides, the PBM binding z-score in assay [7] was -0.104; in assay [8], -0.302.

Take TCGCCTAGGTCATGCGGGCCAGTATAGTGTCGGC: the PBM binding z-score came out at 3.2 in assay [1]; 3.96 in assay [2]; 4.3 in assay [3]; 1.28 in assay [4]; 2.9 in assay [5]; 3.29 in assay [6]. Further, the PBM binding z-score was 1.43 in assay [7] and 0.82 in assay [8].

Take TAGCCCAGGTCAGATCGGGCCAGTATACGCTATA: the PBM binding z-score in assay [1] was 2.03; in assay [2], 2.82; in assay [3], 3.39; in assay [4] it was -0.536; in assay [5] it was 1.77; in assay [6], 4.22. Moreover, the PBM binding z-score in assay [7] is 0.917; in assay [8] it was -0.0558.

For CTTTACGGGTCACGAGGTTATAGCACGACGAGCG, the PBM binding z-score came to 4.15 in assay [1]; 6.33 in assay [2]; 5.71 in assay [3]; 2.53 in assay [4]; 7.44 in assay [5]; 3.92 in assay [6]. Moreover, the PBM binding z-score in assay [7] came out at 1.66; in assay [8] it was 2.28.
